Data reported in PubChem BioAssay.
For part of these data: Potency and affinity values are given separately. Active and inactive are the calls of the source.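 How the source made its calls, unless noted: active means signal rise over 3 SD above mean of control wells given weak agonist, in both repeats and first screen; inactive means the rest.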

Legend:
[1] = test system: TRPC4 beta (transient receptor potential cation channel C4), mouse; assay: activators of mouse TRPC4 channel, confirmation, cell-based, Fluo4 calcium, HEK293 TRPC4beta/mu-opioid, duplicates, 10 µM (AID 2426;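 active means fluorescence ratio normalized to control raised more than 50% in primary screen plus both repeat runs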;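 on activation: percent rise of integrated ratio over buffer wells lacking compound which define 0%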); conditions: Fluo4 calcium fluorescence, at 10 µM; hits give high values
[2] = test system: transient receptor potential cation channel C4 beta (TRPC4), mouse; assay: activators of mouse TRPC4 channel, confirmation, cell-based, second round, Fluo4, HEK293 TRPC4beta/mu-opioid, 1 µM (AID 2461;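 active means primary screen active and over 50% activation in each of two duplicate runs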;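 on activation: 0% = wells without test compound as baseline of integrated fluorescence ratio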); conditions: Fluo4 calcium fluorescence, at 1 µM; hits give high values
[3] = test system: TRPC4 (transient receptor potential cation channel C4 beta), mouse; assay: positive allosteric modulators of mouse TRPC4, confirmation, cell-based, second round, Fluo-4, HEK293 TRPC4beta/mu-opioid, 1 µM (AID 2554;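 active means primary screen hit whose fluorescence ratio, in both repeats, exceeds the weak agonist control mean by 3 SD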); conditions: DAMGO EC20, Fluo-4 calcium flux, at 1 µM; hits give high values
[4] = test system: TRPC4 beta (transient receptor potential cation channel C4), mouse; assay: positive allosteric modulators of mouse TRPC4, confirmation, cell-based, Fluo-4, HEK293 TRPC4beta/mu-opioid (AID 2555;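 active means primary screen hit whose calcium fluorescence ratio, in both repeats, exceeds the weak agonist control mean by 3 SD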); conditions: DAMGO EC20, Fluo-4 calcium flux, at 10 µM; hits give high values
[5] = molecular target: Short transient receptor potential channel 4 (Mus musculus) (UniProt Q9QUQ5); assay: inhibitors of mouse TRPC4 channel, confirmation, cell-based, Fluo4, HEK293 TRPC4beta/mu-opioid (AID 2636;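 active means calcium signal cut by more than 3 SD below the full-agonist control yet still positive, in both repeats and the earlier primary screen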); conditions: DAMGO, Fluo4 calcium flux, at 10 µM; hits give high values
[6] = molecular target: Short transient receptor potential channel 4 (Mus musculus) (UniProt Q9QUQ5); assay: inhibitors of mouse TRPC4 channel, confirmation, cell-based, second round, Fluo4, HEK293 TRPC4beta/mu-opioid, 1 µM (AID 2637;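 active means calcium signal ratio cut to more than 3 SD under the fully stimulated control mean yet still positive, in both repeats and the primary screen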); conditions: Fluo4 calcium flux, DAMGO, at 1 µM; hits give high values
[7] = molecular target: Short transient receptor potential channel 4 (Mus musculus) (UniProt Q9QUQ5); assay: TRPC4 positive allosteric modulators, dose response, cell-based, HEK293 TRPC4/mu-opioid, Fluo-4 calcium, EC20 DAMGO (AID 434941;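 active means earlier screen potentiator hit that boosts the TRPC4 ion channel at some dose, with a dose response; inactive means no potentiation, no dose response, or not a prior hit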;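 further: calcium entry triggered by an EC20 dose of DAMGO at the co-expressed mu-opioid receptor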)
[8] = molecular target: Short transient receptor potential channel 4 (Mus musculus) (UniProt Q9QUQ5); assay: mouse TRPC4 channel inhibitors, dose response, cell-based, HEK293 TRPC4/mu-opioid, Fluo-4 calcium (AID 434942;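 active means primary screen inhibitor hit that blocks the TRPC4 channel at some tested dose, yielding a dose curve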)
[9] = molecular target: Short transient receptor potential channel 6 (Mus musculus) (UniProt Q61143); assay: inhibition of mouse TRPC6 channel, confirmation, selectivity assay for TRPC4 inhibitor project, cell-based, HEK293, membrane potential dye, duplicate (AID 434948;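 active means active in primary screen and both duplicates, each dropping signal beyond three positive-control SD with fluorescence still positive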); conditions: HEK293 TRPC6, membrane potential dye fluorescence, at 10 µM, stimulated with maximal-effect acetylcholine; hits give high values
[10] = molecular target: Short transient receptor potential channel 6 (Mus musculus) (UniProt Q61143); assay: activation of mouse TRPC6 channel, confirmation, selectivity assay for TRPC4 activator project, cell-based, HEK293, membrane potential dye, duplicate (AID 434950;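 active means membrane potential signal rise above negative control mean plus 3 SD in both duplicates, also active in the earlier TRPC4 screen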;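 on activation: 0% = buffer only wells and 100% = acetylcholine maximal-effect wells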); conditions: HEK293 TRPC6, membrane potential fluorescence, at 10 µM; hits give high values
[11] = molecular target: Short transient receptor potential channel 6 (Mus musculus) (UniProt Q61143); assay: TRPC6 potentiation by TRPC4 potentiator hits, confirmation, selectivity assay for TRPC4 potentiator project, HEK293 cells, membrane potential dye, duplicate (AID 434952;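 active means compound raising the membrane signal above positive-control mean plus 3 SD in both repeats, and a primary screen hit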); conditions: HEK293 TRPC6, membrane potential dye fluorescence, at 10 µM, maximal acetylcholine added after compound; hits give high values
[12] = molecular target: Short transient receptor potential channel 4 (Mus musculus) (UniProt Q9QUQ5); assay: calcium flux activators in TRPC4/5HT1a cells, counter-screen for TRPC4 activator project, cell-based, second counter screen, HEK293 TRPC4/5HT1a, Fluo-4 (AID 434977;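 active means calcium signal rise above buffer-control mean plus 5 SD in both duplicates, and also a hit in the primary screen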;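 on activation: plate controls were assay buffer for no effect and maximal serotonin response for full effect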); conditions: Fluo-4 calcium flux, at 10 µM; hits give high values
[13] = calcium flux inhibitors in TRPC4/5HT1a cells, confirmation, counter-screen for TRPC4 inhibitor project, cell-based, second counter screen, HEK293 TRPC4/5HT1a, Fluo-4 (AID 434978;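 active means primary screen active whose calcium signal fell more than 3 SD beyond the full-serotonin control mean in both duplicate plates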;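 further: serotonin given first at submaximal then at maximal dose after compound preincubation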); conditions: Fluo-4 calcium flux, at 10 µM, serotonin added to trigger calcium flux; hits give high values
[14] = test system: TRPC4 (mouse), co-expressed with 5HT1a in HEK293; assay: calcium flux potentiators in TRPC4/5HT1a cells, confirmation, counter-screen for TRPC4 potentiator project, cell-based, second counter screen, HEK293 TRPC4/5HT1a, Fluo-4 (AID 434979); conditions: Fluo-4 calcium flux, at 10 µM, serotonin added at its EC20 dose; hits give high values
[15] = calcium flux activation in mu-opioid HEK293 cells, confirmation, counter-screen for TRPC4 activator project, cell-based, HEK293 mu-opioid receptor line (AID 449723;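 active means hit in primary screen, with calcium signal over 5 SD above buffer well mean in both duplicates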;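 further: counter screen cells carry the mu-opioid receptor alone and lack TRPC4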); conditions: Fluo-4 calcium fluorescence, at 10 µM; hits give high values
[16] = calcium flux enhancement in mu-opioid HEK293 cells, confirmation, counter-screen for TRPC4 allosteric potentiator project, cell-based, HEK293 mu-opioid receptor line (AID 449724;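 active means calcium signal rise more than 3 SD above the low-dose agonist control mean, in both duplicate plates and the primary screen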); conditions: Fluo-4 calcium flux, at 10 µM, compound added before EC20 DAMGO stimulus; hits give high values

Measured: activation

Sequence of Short transient receptor potential channel 4 (Mus musculus) (Q9QUQ5 whole entry, looked up): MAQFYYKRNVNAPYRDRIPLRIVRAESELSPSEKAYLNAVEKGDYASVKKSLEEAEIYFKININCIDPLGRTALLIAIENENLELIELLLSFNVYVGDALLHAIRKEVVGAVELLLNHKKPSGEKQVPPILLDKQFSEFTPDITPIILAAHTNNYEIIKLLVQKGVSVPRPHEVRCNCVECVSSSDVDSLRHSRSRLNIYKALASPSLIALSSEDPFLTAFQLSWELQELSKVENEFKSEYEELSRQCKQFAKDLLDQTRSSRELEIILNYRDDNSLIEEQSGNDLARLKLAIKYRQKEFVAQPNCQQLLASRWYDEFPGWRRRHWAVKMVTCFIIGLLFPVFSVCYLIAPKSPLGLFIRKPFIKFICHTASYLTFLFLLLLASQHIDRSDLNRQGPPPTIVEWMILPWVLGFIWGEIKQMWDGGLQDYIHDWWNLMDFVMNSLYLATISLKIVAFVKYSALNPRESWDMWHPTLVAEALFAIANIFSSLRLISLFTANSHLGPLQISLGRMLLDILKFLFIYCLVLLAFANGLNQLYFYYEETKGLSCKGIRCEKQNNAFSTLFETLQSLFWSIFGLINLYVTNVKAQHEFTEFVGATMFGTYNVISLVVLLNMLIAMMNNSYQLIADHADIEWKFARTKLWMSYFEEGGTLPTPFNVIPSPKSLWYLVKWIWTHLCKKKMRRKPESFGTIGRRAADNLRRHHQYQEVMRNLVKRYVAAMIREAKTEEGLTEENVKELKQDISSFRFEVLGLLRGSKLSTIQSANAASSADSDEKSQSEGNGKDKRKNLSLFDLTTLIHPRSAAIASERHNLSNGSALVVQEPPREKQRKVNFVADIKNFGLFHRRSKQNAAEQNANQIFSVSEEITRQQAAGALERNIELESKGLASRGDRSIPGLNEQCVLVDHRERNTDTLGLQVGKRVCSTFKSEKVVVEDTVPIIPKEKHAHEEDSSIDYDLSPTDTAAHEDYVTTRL
Sequence of Short transient receptor potential channel 6 (Mus musculus) (Q61143 whole entry, looked up): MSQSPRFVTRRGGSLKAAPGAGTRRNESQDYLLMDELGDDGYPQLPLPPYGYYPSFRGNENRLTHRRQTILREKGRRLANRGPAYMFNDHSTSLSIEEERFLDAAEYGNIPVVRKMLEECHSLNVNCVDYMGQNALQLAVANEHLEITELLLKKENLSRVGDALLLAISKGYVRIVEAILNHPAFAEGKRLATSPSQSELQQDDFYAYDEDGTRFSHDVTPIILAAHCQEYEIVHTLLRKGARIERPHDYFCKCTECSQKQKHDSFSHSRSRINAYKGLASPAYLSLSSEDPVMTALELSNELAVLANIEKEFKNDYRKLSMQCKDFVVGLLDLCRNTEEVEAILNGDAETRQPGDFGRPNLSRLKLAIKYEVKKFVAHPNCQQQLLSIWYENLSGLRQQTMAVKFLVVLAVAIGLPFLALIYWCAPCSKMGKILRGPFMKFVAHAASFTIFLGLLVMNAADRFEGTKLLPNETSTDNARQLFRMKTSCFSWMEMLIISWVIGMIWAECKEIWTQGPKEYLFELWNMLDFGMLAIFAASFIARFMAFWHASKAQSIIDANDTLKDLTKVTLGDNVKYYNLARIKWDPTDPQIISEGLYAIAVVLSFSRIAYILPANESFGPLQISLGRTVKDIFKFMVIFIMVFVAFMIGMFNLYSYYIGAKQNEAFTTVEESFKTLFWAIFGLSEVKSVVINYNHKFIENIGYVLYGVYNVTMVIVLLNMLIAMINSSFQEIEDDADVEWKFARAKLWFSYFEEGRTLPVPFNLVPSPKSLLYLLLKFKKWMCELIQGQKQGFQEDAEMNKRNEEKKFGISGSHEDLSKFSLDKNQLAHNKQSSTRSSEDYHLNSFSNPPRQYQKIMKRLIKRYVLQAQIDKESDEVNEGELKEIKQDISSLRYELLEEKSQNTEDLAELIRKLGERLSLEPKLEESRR

COc1c2c(cc3c1C(CC(O)Cc1ccccc1)N(C)CC3)OCO2 (stereo not given)
inactive: [2] | [3] | [4] | [5] | [6] | [7] | [8] | [9] | [11] | [12] | [13] | [14] | [15] | [16]
active: [1] 110% | [10] 43%

CN(C)C(CNC(=O)CCS(=O)(=O)c1ccccc1)c1ccccc1 (stereo not given)
active: [1] 77% | [2] 75%
inactive: [3] | [4] | [5] | [6] | [7] | [8] | [9] | [10] | [11] | [12] | [13] | [14] | [15] | [16]

CC1(C(=O)NC(=S)NNC(=O)c2ccncc2)CCCCC1
active: [1] 197% | [12] 101%
inactive: [2] | [3] | [4] | [5] | [6] | [7] | [8] | [9] | [10] | [11] | [13] | [14] | [15] | [16]

CC(C)(C)c1cc(O)c(C(C)(C)C)cc1O
inactive: [2] | [3] | [4] | [5] | [6] | [7] | [8] | [9] | [10] | [11] | [13] | [14] | [16]
active: [1] 100% | [12] 55.9% | [15] 47.1%

Fc1ccc(-n2cc(CNCCc3cccnc3)c(-c3ccccc3Cl)n2)cc1
active: [1] 153% | [10] 31%
inactive: [2] | [3] | [4] | [5] | [6] | [7] | [8] | [9] | [11] | [12] | [13] | [14] | [15] | [16]

CCn1c(N2CCN(CC(=O)Nc3cccc(C)c3C)CC2)nc2ccccc21
active: [1] 120% | [2] 57% | [10] 56.5% | [12] 23.9%
inactive: [3] | [4] | [5] | [6] | [7] | [8] | [9] | [11] | [13] | [14] | [15] | [16]

O=C(NCCc1cnc[nH]1)c1ccc(-c2ccccc2)cc1
active: [1] 109% | [10] 59% | [12] 17.5%
inactive: [2] | [3] | [4] | [5] | [6] | [7] | [8] | [9] | [11] | [13] | [14] | [15] | [16]

CCOC(=O)C1(CCOC)CCN(Cc2ccccc2-c2ccco2)CC1
inactive: [2] | [3] | [4] | [5] | [6] | [7] | [8] | [9] | [11] | [12] | [13] | [14] | [15] | [16]
active: [1] 60% | [10] 68.5%

Cc1ccc(NC(=O)NCC(c2ccccc2)N(C)C)cc1 (stereo not given)
active: [1] 107% | [2] 136% | [10] 38.5%
inactive: [3] | [4] | [5] | [6] | [7] | [8] | [9] | [11] | [12] | [13] | [14] | [15] | [16]

CN1C2C=C(N(CCc3ccccc3)C(=O)c3ccc(Cl)cc3)CC1CC2 (stereo not given)
active: [10] 50%
inactive: [1] | [2] | [3] | [4] | [5] | [6] | [7] | [8] | [9] | [11] | [12] | [13] | [14] | [15] | [16]

COC(=O)C1CCN(Cc2cn(-c3ccccc3)nc2-c2ccc3c(c2)OCO3)CC1
inactive: [1] | [2] | [3] | [4] | [5] | [6] | [7] | [8] | [9] | [11] | [12] | [13] | [14] | [15] | [16]
active: [10] 45%

CN(CCc1ccccn1)C1CC(=O)N(c2ccc(Cl)cc2)C1=O (stereo not given)
active: [1] 195% | [2] 70% | [12] 102%
inactive: [3] | [4] | [5] | [6] | [7] | [8] | [9] | [10] | [11] | [13] | [14] | [15] | [16]

Cc1sc2ncnc(NCC(c3ccco3)N(C)C)c2c1C (stereo not given)
active: [1] 202% | [2] 116% | [12] 91.1%
inactive: [3] | [4] | [5] | [6] | [7] | [8] | [9] | [10] | [11] | [13] | [14] | [15] | [16]

COc1ccc(F)cc1CN1CCN(C(=O)CCC(=O)Nc2nnc(C(C)C)s2)CC1
inactive: [1] | [2] | [3] | [4] | [5] | [6] | [7] | [8] | [9] | [11] | [12] | [13] | [14] | [15] | [16]
active: [10] 41.5%

Cc1c(Cl)cccc1NC(=S)NCC(c1cccnc1)N(C)C (stereo not given)
active: [2] 103% | [10] 47.5%
inactive: [1] | [3] | [4] | [5] | [6] | [7] | [8] | [9] | [11] | [12] | [13] | [14] | [15] | [16]
